# Measurements as given in article PMC7862700, “An all-to-all approach to the identification of sequence-specific readers for epigenetic DNA modifications on cytosine”.
# Tests used:
# Experiment in all cases: DAPPL (digital affinity profiling via proximity ligation, sequencing); 10 mM Tris-HCl pH 7.5, 50 mM NaCl, 1 mM DTT, 4% glycerol, room temperature, 30 min; GST-TFs on glutathione beads, 16-mer random dsDNA library, 0.1% formaldehyde crosslink after washing; high values mean tight binding
# FLI1 = biological target: T1, FLI1 (Homo sapiens, UniProt Q01543 1-452); conditions: protein: recombinant; tags: N-terminal GST; dsDNA, one strand shown
# T1 sequence: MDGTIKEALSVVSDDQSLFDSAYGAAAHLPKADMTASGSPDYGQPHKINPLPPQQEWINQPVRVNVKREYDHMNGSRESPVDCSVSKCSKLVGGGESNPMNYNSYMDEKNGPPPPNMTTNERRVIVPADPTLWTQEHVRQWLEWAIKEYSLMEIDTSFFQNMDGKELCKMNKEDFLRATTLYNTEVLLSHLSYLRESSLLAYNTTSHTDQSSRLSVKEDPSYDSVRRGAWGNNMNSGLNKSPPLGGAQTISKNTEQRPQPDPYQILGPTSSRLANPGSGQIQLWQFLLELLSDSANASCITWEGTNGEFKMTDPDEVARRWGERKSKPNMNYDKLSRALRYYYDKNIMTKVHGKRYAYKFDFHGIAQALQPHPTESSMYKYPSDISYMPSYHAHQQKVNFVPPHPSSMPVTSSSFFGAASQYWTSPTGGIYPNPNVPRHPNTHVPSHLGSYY
# In short: (§1)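 Human transcription factors fused to GST were expressed in yeast, captured on glutathione beads, given DNA barcodes and pooled with a GST-only negative control. Pools were incubated with 200 nmole of a 16-mer random double-stranded DNA library in Tris/NaCl/DTT/glycerol buffer at room temperature for 30 min. They were then washed, crosslinked with 0.1% formaldehyde, proximity-ligated (BsaI/T4 ligase, 1 h, 37 °C), PCR-amplified and sequenced on an Illumina NextSeq500. Binding signal is each 6-mer's read frequency for a factor divided by its frequency for the GST control.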
# ELK1 = biological target: T2, ELK1 (Homo sapiens, UniProt P19419 1-428); conditions: protein: recombinant; tags: N-terminal GST; dsDNA, one strand shown
# T2 sequence: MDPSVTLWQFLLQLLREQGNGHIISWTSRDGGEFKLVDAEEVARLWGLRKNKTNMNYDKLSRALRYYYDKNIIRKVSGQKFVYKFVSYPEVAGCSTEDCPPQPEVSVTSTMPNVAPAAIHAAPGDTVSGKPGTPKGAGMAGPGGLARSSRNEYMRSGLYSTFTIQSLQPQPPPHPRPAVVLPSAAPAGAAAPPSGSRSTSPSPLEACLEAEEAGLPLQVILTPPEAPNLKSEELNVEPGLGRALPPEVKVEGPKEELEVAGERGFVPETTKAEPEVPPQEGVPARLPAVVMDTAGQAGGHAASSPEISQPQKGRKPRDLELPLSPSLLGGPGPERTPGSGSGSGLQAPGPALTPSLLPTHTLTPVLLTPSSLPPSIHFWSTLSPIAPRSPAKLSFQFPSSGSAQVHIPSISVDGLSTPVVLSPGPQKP
# In short: as §1
# GABPA = biological target: T3, GABPA (Homo sapiens, UniProt Q06546 1-454); conditions: protein: recombinant; tags: N-terminal GST; dsDNA, one strand shown
# T3 sequence: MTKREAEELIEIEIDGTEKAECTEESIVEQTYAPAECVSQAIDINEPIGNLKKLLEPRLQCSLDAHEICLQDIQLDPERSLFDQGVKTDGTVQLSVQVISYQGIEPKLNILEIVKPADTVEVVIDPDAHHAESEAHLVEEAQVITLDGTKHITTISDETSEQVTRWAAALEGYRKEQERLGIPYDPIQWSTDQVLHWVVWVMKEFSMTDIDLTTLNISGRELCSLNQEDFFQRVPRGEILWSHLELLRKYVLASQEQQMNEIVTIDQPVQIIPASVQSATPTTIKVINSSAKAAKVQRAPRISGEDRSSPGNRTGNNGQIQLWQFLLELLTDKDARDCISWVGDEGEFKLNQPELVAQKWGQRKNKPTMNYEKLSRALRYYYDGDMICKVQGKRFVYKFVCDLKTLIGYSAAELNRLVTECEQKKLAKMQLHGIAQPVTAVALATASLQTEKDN
# In short: as §1
# ERG = biological target: T4, ERG (Homo sapiens, UniProt P11308 1-479); conditions: protein: recombinant; tags: N-terminal GST; dsDNA, one strand shown
# T4 sequence: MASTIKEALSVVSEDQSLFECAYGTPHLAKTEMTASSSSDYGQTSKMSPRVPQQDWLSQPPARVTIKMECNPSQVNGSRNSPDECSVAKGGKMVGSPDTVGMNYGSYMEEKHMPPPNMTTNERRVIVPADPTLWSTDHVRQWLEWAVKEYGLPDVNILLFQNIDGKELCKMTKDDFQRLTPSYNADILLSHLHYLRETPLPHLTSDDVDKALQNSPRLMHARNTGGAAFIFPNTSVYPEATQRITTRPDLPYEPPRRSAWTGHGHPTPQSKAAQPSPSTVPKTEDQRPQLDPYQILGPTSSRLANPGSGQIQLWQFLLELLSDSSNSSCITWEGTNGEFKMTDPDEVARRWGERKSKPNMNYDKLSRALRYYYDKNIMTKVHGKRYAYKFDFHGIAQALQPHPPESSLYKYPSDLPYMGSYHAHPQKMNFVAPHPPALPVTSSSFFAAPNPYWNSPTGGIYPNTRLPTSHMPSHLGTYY
# In short: as §1
# ELF1 = ELF1 (Homo sapiens, UniProt P32519 1-619); conditions: protein: recombinant; tags: N-terminal GST; dsDNA, one strand shown
# In short: as §1
# EHF = biological target: T5, EHF (Homo sapiens, UniProt Q9NZC4 1-300); conditions: protein: recombinant; tags: N-terminal GST; dsDNA, one strand shown
# T5 sequence: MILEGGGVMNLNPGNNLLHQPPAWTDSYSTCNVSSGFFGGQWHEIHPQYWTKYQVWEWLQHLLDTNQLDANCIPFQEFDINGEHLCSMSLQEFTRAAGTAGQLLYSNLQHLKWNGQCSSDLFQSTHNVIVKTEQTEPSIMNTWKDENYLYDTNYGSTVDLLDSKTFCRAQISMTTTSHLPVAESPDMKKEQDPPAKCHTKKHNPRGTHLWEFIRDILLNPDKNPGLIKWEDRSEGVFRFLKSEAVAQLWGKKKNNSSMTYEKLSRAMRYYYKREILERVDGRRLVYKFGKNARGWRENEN
# In short: as §1
# SPI1 = SPI1 (Homo sapiens, UniProt P17947 1-270); conditions: protein: recombinant; tags: N-terminal GST; dsDNA, one strand shown
# In short: as §1
# SPIB = SPIB (Homo sapiens, UniProt Q01892 1-262); conditions: protein: recombinant; tags: N-terminal GST; dsDNA, one strand shown
# In short: as §1
# ELK3 = biological target: T6, ELK3 (Homo sapiens, UniProt P41970 1-407); conditions: protein: recombinant; tags: N-terminal GST; dsDNA, one strand shown
# T6 sequence: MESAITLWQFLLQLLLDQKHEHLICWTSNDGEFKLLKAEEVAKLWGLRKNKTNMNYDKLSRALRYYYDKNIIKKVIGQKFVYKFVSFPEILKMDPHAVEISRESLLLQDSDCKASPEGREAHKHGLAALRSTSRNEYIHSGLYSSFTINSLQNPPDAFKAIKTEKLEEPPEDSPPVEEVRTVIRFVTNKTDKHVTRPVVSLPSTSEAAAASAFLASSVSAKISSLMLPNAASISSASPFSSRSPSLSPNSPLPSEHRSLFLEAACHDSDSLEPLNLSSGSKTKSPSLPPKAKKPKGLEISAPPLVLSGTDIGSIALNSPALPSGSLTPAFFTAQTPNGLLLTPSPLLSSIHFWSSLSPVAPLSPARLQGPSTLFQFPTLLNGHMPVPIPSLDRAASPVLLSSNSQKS
# In short: as §1
# FEV = biological target: T7, FEV (Homo sapiens, UniProt Q99581 1-238); conditions: protein: recombinant; tags: N-terminal GST; dsDNA, one strand shown
# T7 sequence: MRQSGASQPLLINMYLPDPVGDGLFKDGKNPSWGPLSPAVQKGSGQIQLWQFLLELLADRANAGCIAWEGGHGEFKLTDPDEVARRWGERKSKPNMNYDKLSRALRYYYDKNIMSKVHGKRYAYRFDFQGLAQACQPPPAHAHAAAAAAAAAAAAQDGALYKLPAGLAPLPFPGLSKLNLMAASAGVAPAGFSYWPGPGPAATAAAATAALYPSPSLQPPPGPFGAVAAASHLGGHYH
# In short: as §1
# ETV5 = ETV5 (Homo sapiens, UniProt P41161 1-510); conditions: protein: recombinant; tags: N-terminal GST; dsDNA, one strand shown
# In short: as §1
# HSF1 = HSF1 (Homo sapiens, UniProt Q00613 1-529); conditions: protein: recombinant; tags: N-terminal GST; chain copies: 3; dsDNA, one strand shown
# In short: as §1
# SPIC = biological target: T8, SPIC (Homo sapiens, UniProt Q8N5J4 1-248); conditions: protein: recombinant; tags: N-terminal GST; dsDNA, one strand shown
# T8 sequence: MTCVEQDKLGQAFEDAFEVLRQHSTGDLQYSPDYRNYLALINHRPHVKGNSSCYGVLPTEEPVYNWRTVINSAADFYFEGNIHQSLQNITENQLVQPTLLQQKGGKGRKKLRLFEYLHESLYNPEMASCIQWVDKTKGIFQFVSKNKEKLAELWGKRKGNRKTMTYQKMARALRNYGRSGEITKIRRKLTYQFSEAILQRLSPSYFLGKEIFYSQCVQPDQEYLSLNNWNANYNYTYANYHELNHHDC
# In short: as §1
# ELF4 = ELF4 (Homo sapiens, UniProt Q99607 1-663); conditions: protein: recombinant; tags: N-terminal GST; dsDNA, one strand shown
# In short: as §1
# ELK4 = biological target: T9, ELK4 (Homo sapiens, UniProt P28324-2 1-405); conditions: protein: recombinant; tags: N-terminal GST; dsDNA, one strand shown
# T9 sequence: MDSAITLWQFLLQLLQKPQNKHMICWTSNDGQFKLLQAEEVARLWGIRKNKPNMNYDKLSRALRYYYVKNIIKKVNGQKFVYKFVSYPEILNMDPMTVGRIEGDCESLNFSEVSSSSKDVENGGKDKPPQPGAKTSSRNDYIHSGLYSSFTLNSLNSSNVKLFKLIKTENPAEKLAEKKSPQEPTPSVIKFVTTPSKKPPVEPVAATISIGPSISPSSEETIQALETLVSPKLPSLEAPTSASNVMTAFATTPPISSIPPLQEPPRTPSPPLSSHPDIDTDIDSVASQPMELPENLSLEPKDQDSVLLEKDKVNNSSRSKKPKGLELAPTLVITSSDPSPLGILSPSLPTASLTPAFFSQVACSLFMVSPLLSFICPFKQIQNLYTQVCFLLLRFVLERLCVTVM
# In short: as §1
# ETV2 = biological target: T10, ETV2 (Homo sapiens, UniProt O00321 1-342); conditions: protein: recombinant; tags: N-terminal GST; dsDNA, one strand shown
# T10 sequence: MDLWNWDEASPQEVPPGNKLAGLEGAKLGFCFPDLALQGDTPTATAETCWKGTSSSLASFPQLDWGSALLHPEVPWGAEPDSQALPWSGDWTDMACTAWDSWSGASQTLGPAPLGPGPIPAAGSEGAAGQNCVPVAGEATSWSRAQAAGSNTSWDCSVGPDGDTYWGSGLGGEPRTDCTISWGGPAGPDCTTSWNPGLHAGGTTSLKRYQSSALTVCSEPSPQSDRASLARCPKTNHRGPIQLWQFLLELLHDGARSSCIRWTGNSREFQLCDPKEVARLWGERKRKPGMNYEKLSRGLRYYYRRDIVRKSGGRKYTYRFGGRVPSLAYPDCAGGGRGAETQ
# In short: as §1
# ELF3 = biological target: T11, ELF3 (Homo sapiens, UniProt P78545 1-371); conditions: protein: recombinant; tags: N-terminal GST; dsDNA, one strand shown
# T11 sequence: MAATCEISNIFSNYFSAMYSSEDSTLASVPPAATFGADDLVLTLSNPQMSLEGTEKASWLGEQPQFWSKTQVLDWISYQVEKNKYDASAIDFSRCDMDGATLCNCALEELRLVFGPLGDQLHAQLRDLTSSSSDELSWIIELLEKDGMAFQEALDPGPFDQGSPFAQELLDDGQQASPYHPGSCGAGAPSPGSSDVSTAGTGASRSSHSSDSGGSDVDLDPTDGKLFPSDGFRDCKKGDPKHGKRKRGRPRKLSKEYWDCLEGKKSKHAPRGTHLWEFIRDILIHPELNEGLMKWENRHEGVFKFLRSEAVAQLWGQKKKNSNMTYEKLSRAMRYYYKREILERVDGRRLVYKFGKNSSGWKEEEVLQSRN
# In short: as §1
# CRX = CRX (Homo sapiens, UniProt O43186 1-299); conditions: protein: recombinant; tags: N-terminal GST; dsDNA, one strand shown
# In short: as §1
# ETV1 = ETV1 (Homo sapiens, UniProt P50549 1-477); conditions: protein: recombinant; tags: N-terminal GST; dsDNA, one strand shown
# In short: as §1
# Chain of ETV5 (P41161 whole entry): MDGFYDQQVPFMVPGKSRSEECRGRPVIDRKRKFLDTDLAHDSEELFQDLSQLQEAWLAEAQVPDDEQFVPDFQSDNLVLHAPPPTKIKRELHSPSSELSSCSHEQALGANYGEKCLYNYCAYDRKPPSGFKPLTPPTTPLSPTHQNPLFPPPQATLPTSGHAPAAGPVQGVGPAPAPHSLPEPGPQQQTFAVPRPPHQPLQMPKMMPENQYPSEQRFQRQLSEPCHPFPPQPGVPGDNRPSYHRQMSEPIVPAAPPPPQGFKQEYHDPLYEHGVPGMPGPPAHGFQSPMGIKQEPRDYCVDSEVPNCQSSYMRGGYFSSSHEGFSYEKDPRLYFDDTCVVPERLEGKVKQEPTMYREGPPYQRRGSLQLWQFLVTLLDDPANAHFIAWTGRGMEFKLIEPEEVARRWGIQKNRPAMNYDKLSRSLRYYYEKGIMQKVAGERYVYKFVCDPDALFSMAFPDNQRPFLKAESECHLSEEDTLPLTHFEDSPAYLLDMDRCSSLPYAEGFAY
# Chain of HSF1 (Q00613 whole entry): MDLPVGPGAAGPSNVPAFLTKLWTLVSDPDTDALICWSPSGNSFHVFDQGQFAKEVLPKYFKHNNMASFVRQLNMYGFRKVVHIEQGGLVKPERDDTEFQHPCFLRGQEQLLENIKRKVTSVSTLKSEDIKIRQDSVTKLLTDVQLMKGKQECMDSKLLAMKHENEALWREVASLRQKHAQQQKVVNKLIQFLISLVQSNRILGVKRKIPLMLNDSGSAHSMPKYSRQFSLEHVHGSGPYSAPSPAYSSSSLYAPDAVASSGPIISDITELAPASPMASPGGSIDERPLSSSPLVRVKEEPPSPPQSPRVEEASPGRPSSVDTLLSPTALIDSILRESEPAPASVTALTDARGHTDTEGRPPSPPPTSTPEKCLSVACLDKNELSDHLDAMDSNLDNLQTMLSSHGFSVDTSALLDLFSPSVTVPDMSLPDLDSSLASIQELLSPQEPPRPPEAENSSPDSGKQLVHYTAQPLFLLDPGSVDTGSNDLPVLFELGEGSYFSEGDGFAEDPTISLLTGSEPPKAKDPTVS
# Chain of ETV1 (P50549 whole entry): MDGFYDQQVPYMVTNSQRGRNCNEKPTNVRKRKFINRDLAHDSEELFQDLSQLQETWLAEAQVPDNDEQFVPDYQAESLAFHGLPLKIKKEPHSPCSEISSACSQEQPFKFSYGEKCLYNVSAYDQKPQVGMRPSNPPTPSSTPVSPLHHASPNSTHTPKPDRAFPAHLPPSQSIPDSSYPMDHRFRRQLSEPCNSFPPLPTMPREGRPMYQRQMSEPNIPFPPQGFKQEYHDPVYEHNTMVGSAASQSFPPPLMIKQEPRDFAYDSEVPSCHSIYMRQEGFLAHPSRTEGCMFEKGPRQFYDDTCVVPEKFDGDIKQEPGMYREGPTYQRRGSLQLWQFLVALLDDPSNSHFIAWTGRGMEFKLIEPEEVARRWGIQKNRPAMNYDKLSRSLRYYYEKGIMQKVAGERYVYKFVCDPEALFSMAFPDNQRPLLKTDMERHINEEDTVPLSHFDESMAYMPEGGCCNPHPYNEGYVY
# Chain of CRX (O43186 whole entry): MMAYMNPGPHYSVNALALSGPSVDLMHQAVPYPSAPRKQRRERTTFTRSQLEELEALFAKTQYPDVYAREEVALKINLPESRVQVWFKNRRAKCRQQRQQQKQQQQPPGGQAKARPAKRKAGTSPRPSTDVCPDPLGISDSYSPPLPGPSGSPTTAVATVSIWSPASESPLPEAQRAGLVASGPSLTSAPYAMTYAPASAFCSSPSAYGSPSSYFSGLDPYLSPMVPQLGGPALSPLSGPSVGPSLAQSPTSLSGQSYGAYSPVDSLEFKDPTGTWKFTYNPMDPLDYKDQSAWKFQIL
# Chain of SPIB (Q01892 whole entry): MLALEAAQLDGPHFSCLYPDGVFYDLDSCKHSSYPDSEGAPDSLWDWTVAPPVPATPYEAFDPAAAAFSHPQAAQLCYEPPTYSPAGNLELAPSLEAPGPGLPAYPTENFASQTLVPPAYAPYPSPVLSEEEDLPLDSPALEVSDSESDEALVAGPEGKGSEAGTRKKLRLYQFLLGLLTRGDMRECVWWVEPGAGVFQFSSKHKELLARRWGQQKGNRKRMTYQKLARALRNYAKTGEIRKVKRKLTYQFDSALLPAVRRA
# Chain of ELF1 (P32519 whole entry): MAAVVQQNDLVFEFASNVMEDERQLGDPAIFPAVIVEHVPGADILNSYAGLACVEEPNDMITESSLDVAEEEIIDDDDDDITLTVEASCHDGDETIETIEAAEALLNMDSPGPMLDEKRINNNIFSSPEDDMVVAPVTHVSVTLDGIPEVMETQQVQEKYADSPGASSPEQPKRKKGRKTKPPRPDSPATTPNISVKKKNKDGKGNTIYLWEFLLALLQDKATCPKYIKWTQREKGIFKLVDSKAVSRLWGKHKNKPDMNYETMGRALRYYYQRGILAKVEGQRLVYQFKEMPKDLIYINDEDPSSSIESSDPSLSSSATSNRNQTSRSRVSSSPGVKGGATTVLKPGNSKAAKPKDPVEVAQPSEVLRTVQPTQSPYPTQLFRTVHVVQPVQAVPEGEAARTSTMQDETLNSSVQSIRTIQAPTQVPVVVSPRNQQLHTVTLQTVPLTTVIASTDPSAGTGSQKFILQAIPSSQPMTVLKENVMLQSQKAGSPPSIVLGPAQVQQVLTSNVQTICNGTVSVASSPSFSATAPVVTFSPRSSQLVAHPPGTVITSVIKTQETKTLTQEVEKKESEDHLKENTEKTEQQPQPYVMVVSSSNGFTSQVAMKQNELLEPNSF
# Chain of ELF4 (Q99607 whole entry): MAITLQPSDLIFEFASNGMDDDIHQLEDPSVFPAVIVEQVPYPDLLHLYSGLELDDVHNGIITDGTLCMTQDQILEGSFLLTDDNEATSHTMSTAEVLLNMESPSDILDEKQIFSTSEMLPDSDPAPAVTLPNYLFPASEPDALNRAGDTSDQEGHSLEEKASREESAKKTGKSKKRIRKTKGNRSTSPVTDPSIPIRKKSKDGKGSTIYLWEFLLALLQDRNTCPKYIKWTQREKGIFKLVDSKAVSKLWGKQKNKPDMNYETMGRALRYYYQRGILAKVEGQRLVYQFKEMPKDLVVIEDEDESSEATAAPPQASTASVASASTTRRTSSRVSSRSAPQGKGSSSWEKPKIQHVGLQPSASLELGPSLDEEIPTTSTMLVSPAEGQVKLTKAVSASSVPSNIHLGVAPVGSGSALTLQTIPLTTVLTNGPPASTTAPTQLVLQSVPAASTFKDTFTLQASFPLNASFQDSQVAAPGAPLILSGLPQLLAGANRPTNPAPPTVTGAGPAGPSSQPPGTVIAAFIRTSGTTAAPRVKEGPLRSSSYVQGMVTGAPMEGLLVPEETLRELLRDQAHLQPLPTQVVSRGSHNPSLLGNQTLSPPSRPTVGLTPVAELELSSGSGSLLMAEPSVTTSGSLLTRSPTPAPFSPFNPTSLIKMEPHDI
sequence,measurement,setting,value
TTACAA,binding signal,FLI1,"1.15 fold enrichment (6-mer frequency, TF over GST control)"
same,binding signal,ELK1,"1.17 fold enrichment (6-mer frequency, TF over GST control)"
same,binding signal,GABPA,"1.16 fold enrichment (6-mer frequency, TF over GST control)"
same,binding signal,ERG,"1.16 fold enrichment (6-mer frequency, TF over GST control)"
same,binding signal,ELF1,"1.15 fold enrichment (6-mer frequency, TF over GST control)"
same,binding signal,EHF,"1.17 fold enrichment (6-mer frequency, TF over GST control)"
same,binding signal,SPI1,"1.15 fold enrichment (6-mer frequency, TF over GST control)"
same,binding signal,SPIB,"1.07 fold enrichment (6-mer frequency, TF over GST control)"
same,binding signal,ELK3,"1.13 fold enrichment (6-mer frequency, TF over GST control)"
same,binding signal,FEV,"1.12 fold enrichment (6-mer frequency, TF over GST control)"
same,binding signal,ETV5,"1.1 fold enrichment (6-mer frequency, TF over GST control)"
same,binding signal,HSF1,"1.31 fold enrichment (6-mer frequency, TF over GST control)"
same,binding signal,SPIC,"1.12 fold enrichment (6-mer frequency, TF over GST control)"
same,binding signal,ELF4,"1.12 fold enrichment (6-mer frequency, TF over GST control)"
same,binding signal,ELK4,"1.24 fold enrichment (6-mer frequency, TF over GST control)"
same,binding signal,ETV2,"1.09 fold enrichment (6-mer frequency, TF over GST control)"
same,binding signal,ELF3,"1.22 fold enrichment (6-mer frequency, TF over GST control)"
same,binding signal,CRX,"1.77 fold enrichment (6-mer frequency, TF over GST control)"
same,binding signal,ETV1,"1.18 fold enrichment (6-mer frequency, TF over GST control)"
